Assay results reported in PubChem BioAssay (NCI).
“And” between values parts separate entries of the source, which are not always exact repeats. Equal values may be shown once. About 79,000 compounds went through this panel and 15% of them were active in at least one assay; those are over-represented in the sample as a whole. More than one record can exist for a structure, and the calls need not agree. The source made the active and inactive calls. No stated cut-off is given here; in the data, active means growth inhibition above about 70%; inactive means the rest.

How the values were obtained:
[1] = NCI Yeast Anticancer Drug Screen. Data for the rad50 strain (AID 155);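 further: 0% = growth of vehicle-only cultures of the same strain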; conditions: S. cerevisiae rad50 strain growth inhibition, stronger effect = higher value
How it was run: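 Compounds were tested on a yeast strain with an engineered DNA damage repair alteration; the reported value is growth inhibition normalised to vehicle treatment.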

[2] = NCI Yeast Anticancer Drug Screen. Data for the mec2-1 strain (AID 157); conditions: S. cerevisiae mec2-1 strain, stronger effect = higher value
How it was run: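 Yeast mec2-1 mutant treated with compound. Readout: growth inhibition vs vehicle controls.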

[3] = NCI Yeast Anticancer Drug Screen. Data for the sgs1 mgt1 strain (AID 161);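 further: 0% = growth of cultures given vehicle only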; conditions: S. cerevisiae sgs1 mgt1 strain, stronger effect = higher value
How it was run: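 Mutant yeast exposed to compound; growth scored against vehicle-only wells.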

[4] = NCI Yeast Anticancer Drug Screen. Data for the cln2 rad14 strain (AID 165);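 further: 0% = growth equal to vehicle treated cultures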; conditions: S. cerevisiae cln2 rad14 strain, stronger effect = higher value
How it was run: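 cln2 rad14 yeast strain; compound exposure; growth inhibition read vs vehicle controls.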

[5] = NCI Yeast Anticancer Drug Screen. Data for the bub3 strain (AID 167); conditions: S. cerevisiae bub3 mutant strain, stronger effect = higher value
How it was run: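 Growth of a checkpoint-deficient yeast mutant is measured after compound exposure. Values represent inhibition relative to vehicle.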

[6] = NCI Yeast Anticancer Drug Screen. Data for the mlh1 rad18 strain (AID 175); conditions: S. cerevisiae mlh1 rad18 strain growth inhibition, stronger effect = higher value
How it was run: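 Yeast w/ defined DNA-repair lesions; compound exposure; growth vs vehicle controls → % inhibition.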

[7] = at 5.0 µM (retest, dose inferred, filed as 0.5)
[8] = at 50.0 µM (retest, dose inferred, filed as 5.0)

| SMILES | growth inhibition [1, 7] | growth inhibition [1, 8] | growth inhibition ([1]; at 50.0 µM) | growth inhibition [2, 7] | growth inhibition [2, 8] | growth inhibition ([2]; at 50.0 µM) | growth inhibition [3, 7] | growth inhibition [3, 8] | growth inhibition ([3]; at 50.0 µM) | growth inhibition [4, 7] | growth inhibition [4, 8] | growth inhibition ([4]; at 50.0 µM) | growth inhibition [5, 7] | growth inhibition [5, 8] | growth inhibition ([5]; at 50.0 µM) | growth inhibition [6, 7] | growth inhibition [6, 8] | growth inhibition ([6]; at 50.0 µM) |
| --- | --- | --- | --- | --- | --- | --- | --- | --- | --- | --- | --- | --- | --- | --- | --- | --- | --- | --- |
| O=C(c1ccccc1)C1CCCN(CCc2ccccc2)C1 (configuration not stated) | 54% (inactive) | 64% (inactive) | 57.3% (inactive) | 31% (inactive) | 70% (active) | 55.7% (inactive) | 54% (inactive) | 63% (inactive) | 73.3% (active) | 48% (inactive) | 62% (inactive) | 82% (active) | 43% (inactive) | 56% (inactive) | 84.2% (active) | 56% (inactive) | 67% (inactive) | 67.7% (inactive) |
| CCCCN1C(=O)C2C(C1=O)C1(Cl)C(Cl)=C(Cl)C2(Cl)C1(Cl)Cl (configuration not stated) | 17% (inactive) | 98% (active) | 95.3% (active) | 17% (inactive) | 99% (active) | 96% (active) | 11% (inactive) | 98% (active) | 98.9% (active) | 13% (inactive) | 98% (active) | 99% (active) | 3% (inactive) | 98% (active) | 76.5% (active) | 21% (inactive) | 98% (active) | 76.7% (active) |
| COc1cc(C[C@H]2c3cc(OC)c(OC)c(O)c3CCN2C)c(Oc2cc3c(cc2OC)-c2c(OC)c(OC)c(OC)c4c2C(C3)N(C)CC4)cc1OC (some centres not stated) (tested in a mixture with another compound) | -2% (inactive) | 40% (inactive) | 64.7% (inactive) | -1% (inactive) | 52% (inactive) | 33.5% (inactive) | -6% (inactive) | 36% (inactive) | 47.8% (inactive) | -7% (inactive) | 44% (inactive) | 44.8% (inactive) | 3% (inactive) | 39% (inactive) | 61.5% (inactive) | -5% (inactive) | 96% (active) | 80% (active) |
| ClC(C[n+]1ccccc1)c1ccccc1 (configuration not stated) | 8% (inactive) | 22% (inactive) | 71% (active) and -9.25% (inactive) | 3% (inactive) | 16% (inactive) | 34.2% (inactive) and -1.25% (inactive) | 10% (inactive) | 35% (inactive) | 64.4% (inactive) and -1.8% (inactive) | 4% (inactive) | 3% (inactive) | -2.5% (inactive) and 7.5% (inactive) | 1% (inactive) | 6% (inactive) | 26.4% (inactive) and 11.1% (inactive) | 10% (inactive) | 51% (inactive) | 60.6% (inactive) and 4.6% (inactive) |
| COc1ccccc1[As]=O (configuration not stated) | 1% (inactive) | 99% (active) | 99.3% (active) | -12% (inactive) | 99% (active) | 99.6% (active) | 8% (inactive) | 99% (active) | 99.5% (active) | -14% (inactive) | 99% (active) | 98.6% (active) | 12% (inactive) | 99% (active) | 99.2% (active) | 25% (inactive) | 99% (active) | 99.4% (active) |
| CCC(C)c1cc([N+](=O)[O-])cc([N+](=O)[O-])c1O (configuration not stated) | -137% (inactive) | 39% (inactive) | 79% (active) | -31% (inactive) | 24% (inactive) | 66.2% (inactive) | -50% (inactive) | 60% (inactive) | 86% (active) | -9% (inactive) | 44% (inactive) | 69.9% (inactive) | -58% (inactive) | 19% (inactive) | 80.1% (active) | -123% (inactive) | 40% (inactive) | 85.5% (active) |
| ClCc1nc2ccccc2[nH]1 | 10% (inactive) | 88% (active) | 88.7% (active) | 4% (inactive) | 45% (inactive) | 20.5% (inactive) | 18% (inactive) | 83% (active) | 83.5% (active) | -1% (inactive) | 77% (active) | 60% (inactive) | -9% (inactive) | 1% (inactive) | -31.9% (inactive) | 14% (inactive) | 82% (active) | 74.7% (active) |
| Cc1ccc(S)cc1.[Pb] | 0% (inactive) | 30% (inactive) | 20.1% (inactive) | 2% (inactive) | 6% (inactive) | 43.1% (inactive) | 3% (inactive) | 28% (inactive) | 44.5% (inactive) | 5% (inactive) | 2% (inactive) | -1.55% (inactive) | 3% (inactive) | 50% (inactive) | 95.9% (active) | 0% (inactive) | 13% (inactive) | 83.8% (active) |
| NC(C(=O)O)c1ccccc1Cl (configuration not stated) | -161% (inactive) | -142% (inactive) | 21% (inactive) | -51% (inactive) | -48% (inactive) | 1.65% (inactive) | -64% (inactive) | -57% (inactive) | -2.5% (inactive) | -61% (inactive) | -56% (inactive) | 73.1% (active) | -68% (inactive) | -69% (inactive) | -3.55% (inactive) | -147% (inactive) | -106% (inactive) | 13.9% (inactive) |
| c1ccc2c(NCCCCCCCCNc3c4ccccc4nc4ccccc34)c3ccccc3nc2c1 | 87% (active) | 97% (active) | 85.3% (active) | 89% (active) | 98% (active) | 87.5% (active) | 64% (inactive) | 90% (active) | 75.4% (active) | 44% (inactive) | 83% (active) | 46.7% (inactive) |  |  |  | 91% (active) | 97% (active) |  |
| [C-]#[O+].[C-]#[O+].[C-]#[O+].[CH3][Sn]([c]1ccccc1)[c]1ccccc1.[Co].c1ccc([PH+](c2ccccc2)c2ccccc2)cc1 | 99% (active) | 99% (active) | 99.5% (active) | 99% (active) | 100% (active) | 99.5% (active) | 99% (active) | 100% (active) | 99.5% (active) | 99% (active) | 99% (active) | 99% (active) | 99% (active) | 99% (active) | 99.5% (active) | 99% (active) | 99% (active) | 99.3% (active) |
| CC(=O)[O][Hg][c]1cc2c(cc1O)Cc1cc([N+](=O)[O-])ccc1-2 | 95% (active) | 98% (active) | 93.5% (active) | 99% (active) | 99% (active) | 98% (active) | 99% (active) | 99% (active) | 86.2% (active) | 76% (active) | 98% (active) | 94.1% (active) | 99% (active) | 98% (active) | 97.6% (active) | 99% (active) | 99% (active) | 96.5% (active) |
| c1ccc(P(CCP(c2ccccc2)c2ccccc2)CCP(c2ccccc2)c2ccccc2)cc1 | 98% (active) | 98% (active) | 92.3% (active) | 94% (active) | 94% (active) | 93% (active) | 92% (active) | 92% (active) | 91% (active) | 84% (active) | 84% (active) | 5.95% (inactive) | 96% (active) | 96% (active) | 92.8% (active) | 95% (active) | 95% (active) | 91.8% (active) |
| O=C(O)c1cc([N+](=O)[O-])c(Cl)c([N+](=O)[O-])c1Cl | 80% (active) | 99% (active) | 62.8% (inactive) | 82% (active) | 99% (active) | 42.3% (inactive) | 20% (inactive) | 93% (active) | 46.9% (inactive) | 38% (inactive) | 100% (active) | 43.1% (inactive) | 51% (inactive) | 96% (active) | 64% (inactive) | 70% (active) | 99% (active) | 49% (inactive) |
| CCOP(=O)(OCC)/C(C#N)=C/c1ccccc1Cl | 17% (inactive) | 74% (active) | 82.5% (active) | -7% (inactive) | 62% (inactive) | 72.8% (active) | 2% (inactive) | 65% (inactive) | 79.8% (active) | 10% (inactive) | 55% (inactive) | 64.8% (inactive) | 0% (inactive) | 74% (active) | 72.7% (active) | -2% (inactive) | 77% (active) | 81.8% (active) |
| CCCOc1ccc(/C=C/[N+](=O)[O-])cc1N | 58% (inactive) | 99% (active) | 99.2% (active) | 52% (inactive) | 99% (active) | 99.5% (active) | 78% (active) | -8% (inactive) | 99.5% (active) | 17% (inactive) | 99% (active) | 98.9% (active) | 34% (inactive) | 99% (active) | 99.5% (active) | 49% (inactive) | 99% (active) | 99.3% (active) |
| O=C(O)C1(c2ccccc2)OC1c1ccccc1 (configuration not stated) | 2% (inactive) | 67% (inactive) | 47% (inactive) | 0% (inactive) | 82% (active) | 81.3% (active) | 3% (inactive) | 71% (active) | 84.7% (active) | 2% (inactive) | 80% (active) | 79.8% (active) | -6% (inactive) | 93% (active) | 64.6% (inactive) | -1% (inactive) | 86% (active) | 84.3% (active) |
